Holding throughout (assay): NCI-60 one-dose screen, 48 h (100 = growth as untreated, 0 = no growth, -100 = all killed)
Common to all, as to conditions: 10 µM unless noted

In test [1] the test system is DU-145 prostate.
Test [2] relates to K-562 leukemia.
Test [3] deals with MALME-3M melanoma.
The test system of test [4] is MDA-MB-231 breast.
Test [5] concerns RXF 393 renal.
For test [6], the system named is SF-268 CNS.
Test [7] concerns SF-295 CNS.
Test [8] concerns SF-539 CNS.
The test system of test [9] is UACC-257 melanoma.
Test [10] concerns M14 melanoma.
The test system of test [11] is HCT-15 colon.
Test [12] relates to HT29 colon.
Test [13] has as its system SNB-75 CNS.
Test [14] concerns SNB-19 CNS.
For test [15], the system named is U251 CNS.
In test [16] the test system is PC-3 prostate.
Test [17] relates to SK-MEL-5 melanoma.
Test [18] concerns UACC-62 melanoma.
In test [19] the test system is LOX IMVI melanoma.
Test [20] relates to SK-MEL-28 melanoma.

This is part of a sample that, as a whole, favours compounds with a hit. Of some 83,000 tested, about 20% had one in any assay.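 Values shown are percent growth following 48 h exposure of cells in 96-well plates to a single concentration of compound; below 10 was considered active.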 Unmarked numbers belong to inactive results. Activity calls are given as the source filed them.

Consider `Cn1cc(-c2csc(-c3c[nH]c4ccc(F)cc34)n2)c2ccnc(Cl)c21`, for which the growth in test [1] was 51.2%; in test [2] it was 53.3%; in test [3], 121%; in test [4], 60.9%; in [5], 67.8%; in [6] it was 92%. Besides, the growth in test [7] is 85%; in test [8], 68.9%; in [9] it was 39.3%; in test [10], 57.4%; in test [11] it was 5.69% (active); in test [12], 29.8%. Also, the growth in [13] is 77.5%; in test [14] it was 91.4%; in test [15] it was 49.6%; in test [16], 62.1%; in [17] it was 63.2%; in test [18] it was 70.6%. The figures for the growth in [19] and in [20] were 67.5% and 93.5%, respectively.
Regarding `Nc1nc2c(c3ncccc13)C(c1cccc(Cl)c1)Cc1ncccc1-2` (stereo not given), the growth in test [1] was 21.5%; in test [2], 14%; in test [3] it was 67.7%; in test [4] it was 28.8%; in [5], 10.7%; in test [6], 45.6%. Also, the growth in test [7] was 0.813% (active); in [8], -19.9% (active); in [9] it was 63.6%; in test [10] it was 6.41% (active); in [11], 22.2%; in test [12], 2.28% (active). Also, the growth in [13] was 32.5%; in [14], 21.1%; in test [15], 16%; in test [16], 18.3%; in test [17], 29.3%; in test [18], 22.1%. Further, the figures for the growth in test [19] and in [20] were 36.8% and 63.9%, respectively.
In the case of `C#CCNC(=O)[C@]1(C)CCC[C@@]2(C)[C@H]1CC=C1C=C(C(C)C)CC[C@@H]12`, the growth in test [1] was 103%; in [2], 121%; in test [3], 97.5%; in test [4], 96.3%; in test [5], 120%; in test [6] it was 89.3%. For the same compound, the growth in test [7] was 91.6%; in test [8], 108%; in test [9], 110%; in test [10], 98.6%; in test [11], 94.8%; in [12], 102%. The growth in test [13] is 86.5%; in [14], 101%; in test [15], 106%; in [16], 95.4%; in test [17], 102%; in test [18], 92.1%. For the same compound, the growth in [19] is 96.8%; in test [20] it was 111%.
Take `C=C1C(=O)O[C@H]2[C@H]1CC/C(COC(=O)c1ccc(C(=O)O)s1)=C\CC[C@@]1(C)O[C@@H]21`: the growth in [1] was 18.6%; in [2] it was 3.11% (active); in test [3], 3.09% (active); in [4], -3.52% (active); in test [5] it was -56% (active); in [6] it was 24.2%. Besides, the growth in test [7] was 81%; in [8] it was -25.7% (active); in test [9] it was 52.7%; in test [10], 23.1%; in [11], 4.14% (active); in test [12] it was 7.91% (active). Moreover, the growth in test [13] was 71.2%; in [14], 48%; in test [15], 22.4%; in test [16] it was 18.1%; in test [17], 91.4%; in test [18], 3.21% (active). The growth in test [19] is -55.2% (active); in [20] it was 11.7%.
For the compound `Cc1c2ccncc2c(C)c2c1c1cc(CO)ccc1n2C`, the growth in [1] was -2.14% (active); in test [2], 6.77% (active); in test [3], -1.68% (active); in test [4], -8.51% (active); in [5], 11.9%; in test [6], 14.4%. Further, the growth in test [7] is 3.5% (active); in test [8], 17.2%; in test [9], -39.2% (active); in test [10], -22.9% (active); in test [11] it was 4.02% (active); in test [12], -21.1% (active). In addition, the growth in test [13] was 13.3%; in [14], 1.5% (active); in test [15] it was -10.8% (active); in test [16], 4.52% (active); in test [17], 6.31% (active); in test [18], -54.2% (active). Further, the values for the growth in test [19] and in test [20] were -21% (active) and 5.47% (active), respectively.
In the case of `Cc1c(CC(=S)N2CCOCC2)nnn1-c1cccc(C(F)(F)F)c1`, the growth in test [1] was 111%; in [2], 100%; in test [3] it was 104%; in test [4], 107%; in [5], 108%; in [6], 97.7%. Moreover, the growth in [7] is 109%; in [8], 95.1%; in [9], 105%; in test [10], 100%; in test [11], 104%; in test [12], 101%. In addition, the growth in test [13] was 92.3%; in test [14] it was 106%; in [15], 95.4%; in test [16] it was 99%; in test [17], 99.8%; in test [18], 101%. Further, the growth in test [19] is 98.2%; in [20], 113%.
As for `O=C(Cc1ccc(NC(=O)c2cccc(Cl)c2)cc1)NCc1ccccc1`, the growth in [1] is 86.1%; in [2], 13.9%; in test [3], 61.3%; in test [4], 60.8%; in test [5], 65%; in test [6], 61.7%. Also, the growth in test [7] is 41.3%; in [8], 36.7%; in [9] it was 69.1%; in test [10], 18.7%; in [11] it was 27.1%; in [12] it was 8.25% (active). Besides, the growth is 29.7% in test [13]; 47.5% in test [14]; 33.3% in test [15]; 48.8% in test [16]; 7.53% (active) in [17]; 37.2% in [18]. In addition, the growth in [19] is 39.6%; in test [20] it was 58.9%.

For the origin of these results see PubChem BioAssay (NCI).
